For 21 compounds, growth results are on record in PubChem BioAssay (NCI).

Some test systems named below: DU-145 prostate; K-562 leukemia; MALME-3M melanoma; MDA-MB-231 breast; RXF 393 renal; SF-268 CNS; SF-295 CNS; SF-539 CNS; UACC-257 melanoma; M14 melanoma.
Assay in all cases: NCI-60 one-dose screen, 48 h (100 = growth as untreated, 0 = no growth, -100 = all killed)
Holding throughout (details): 10 µM unless noted

The panel holds about 83,000 compounds, 20% with a hit somewhere; the sample as a whole holds those more often.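 Percent growth is the endpoint: 0 to 100 indicates growth inhibition (40 means 60% inhibition), 0 means no net growth, and negative values indicate cell death.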 Values without a mark were called inactive. Activity calls are given as the source filed them. Rule for the calls: active = growth percent below 10; inactive = the rest.

For `COc1ccc(C(=O)c2sc3nc(C)cc(C)c3c2N)cc1OC`, the growth in the assay with DU-145 prostate was 90.7%; with K-562 leukemia it was 92.6%; with MALME-3M melanoma it was 83.3%; in the assay with MDA-MB-231 breast, 56.3%; in the assay with RXF 393 renal it was 93.9%; in the assay on SF-268 CNS it was 60.1%. Moreover, the growth was 89.8% in the assay with SF-295 CNS, 92.2% in the assay with SF-539 CNS, 95.1% in the assay on UACC-257 melanoma and 105% with M14 melanoma.

As for `CC(C)(C)CC(C)(C)c1ccc(OCCOCC[N+](C)(C)Cc2ccccc2)cc1`, the growth in the assay with DU-145 prostate is 39.4%; with K-562 leukemia it was -35.4% (active); in the assay with MALME-3M melanoma, -16.4% (active); in the assay on MDA-MB-231 breast, -88.2% (active); in the assay on RXF 393 renal it was 0.0752% (active); with SF-268 CNS, -54.1% (active). Further, the growth in the assay on SF-295 CNS is 41.8%; in the assay with SF-539 CNS it was -64.9% (active); in the assay with UACC-257 melanoma, -90.8% (active); in the assay with M14 melanoma, -27.5% (active).

Consider `C#Cc1cccc(NC(=O)c2ccccc2NC(=O)CCl)c1`, for which the growth was 96.2% [8.25 µM] with DU-145 prostate; 68.2% [8.25 µM] in the assay on K-562 leukemia; 105% [8.25 µM] in the assay with MALME-3M melanoma; 111% [8.25 µM] in the assay with MDA-MB-231 breast; 96.7% [8.25 µM] in the assay with RXF 393 renal; 68% [8.25 µM] in the assay with SF-268 CNS. The growth in the assay with SF-295 CNS is 103% [8.25 µM]; in the assay with SF-539 CNS, 93.4% [8.25 µM]; with UACC-257 melanoma, 98.4% [8.25 µM]; with M14 melanoma, 83.3% [8.25 µM].

On to `Cc1nn(-c2cc(=O)[nH]c3ccccc23)c(N)c1C#N`, for which the growth is 107% in the assay with DU-145 prostate; 105% in the assay on K-562 leukemia; 108% with MALME-3M melanoma; 103% with MDA-MB-231 breast; 112% in the assay on RXF 393 renal; 97.7% with SF-268 CNS. Besides, the growth was 100% in the assay on SF-295 CNS, 95% in the assay on SF-539 CNS, 110% in the assay with UACC-257 melanoma and 106% in the assay with M14 melanoma.

With `CC1SC(c2ccc(N(C)C)cc2)N(NC(=O)C(O)(c2ccccc2)c2ccccc2)C1=O` (stereo not given), the growth in the assay on DU-145 prostate was 97.2%; with K-562 leukemia, 86.1%; in the assay on MALME-3M melanoma it was 87.6%; in the assay with MDA-MB-231 breast, 99.1%; in the assay on RXF 393 renal, 118%; with SF-268 CNS it was 141%. Besides, the growth was 27.9% in the assay on SF-295 CNS, 96.7% with SF-539 CNS, 106% with UACC-257 melanoma and 96% with M14 melanoma.

Take `CCCCCCN(CCCCCC)CCC(O)c1ccc2ccccc2c1` (stereo not given): the growth was 74.3% with DU-145 prostate; 27.9% in the assay with K-562 leukemia; 68.5% in the assay on MALME-3M melanoma; 42.4% with MDA-MB-231 breast; 46.7% in the assay on RXF 393 renal; 73.3% in the assay with SF-268 CNS. In addition, the growth in the assay with SF-295 CNS was 52.5%; in the assay on SF-539 CNS it was 61.9%; in the assay with UACC-257 melanoma, 85.3%; in the assay on M14 melanoma, 50.2%.

`COc1ccc(S(=O)(=O)N2CC3(COC3)C2)cc1NC(=O)c1[nH]c(C)c2c1CCCCC2=O`: the growth with DU-145 prostate was 79.6%; with K-562 leukemia it was 45.1%; in the assay with MALME-3M melanoma, 61.1%; in the assay on MDA-MB-231 breast, 47.1%; with RXF 393 renal it was 76%; in the assay on SF-268 CNS it was 78.1%. In addition, the growth with SF-295 CNS is 52.8%; with SF-539 CNS it was 45.3%; in the assay with UACC-257 melanoma, 51.9%; with M14 melanoma it was 58.1%.

Take `O=C1c2cc3c(cc2-c2c1c1ccc(F)cc1c(=O)n2C[C@H](O)[C@H](O)[C@H](O)CO)OCO3`: the growth was -1.68% (active) with DU-145 prostate; 5.32% (active) in the assay with K-562 leukemia; -48.9% (active) in the assay with MALME-3M melanoma; -1.24% (active) with MDA-MB-231 breast; -57.2% (active) in the assay with RXF 393 renal; 1.96% (active) in the assay on SF-268 CNS. Besides, the growth in the assay on SF-295 CNS was -23.6% (active); in the assay with SF-539 CNS, -41.1% (active); in the assay on UACC-257 melanoma, -43.4% (active); in the assay on M14 melanoma, -20.4% (active).

`C#CCOc1ccc2ncnc(Nc3cccc(CNC(=O)C=C)c3)c2c1`: the growth was 108% [8.25 µM] in the assay with DU-145 prostate; 104% [8.25 µM] in the assay on K-562 leukemia; 109% [8.25 µM] in the assay with MALME-3M melanoma; 101% [8.25 µM] in the assay on MDA-MB-231 breast; 79.4% [8.25 µM] with RXF 393 renal; 86.2% [8.25 µM] in the assay with SF-268 CNS. The growth in the assay on SF-295 CNS is 102% [8.25 µM]; with SF-539 CNS, 99.9% [8.25 µM]; with UACC-257 melanoma, 106% [8.25 µM]; in the assay on M14 melanoma it was 103% [8.25 µM].

Take `COc1ccc(-c2nn(-c3ccc(Cl)cc3)cc2-c2nc3ccccc3[nH]2)cc1`: the growth is 120% with DU-145 prostate; 89% in the assay on K-562 leukemia; 98.5% in the assay on MALME-3M melanoma; 73% in the assay with MDA-MB-231 breast; 94.7% with RXF 393 renal; 94.7% in the assay on SF-268 CNS. Also, the growth was 98.1% with SF-295 CNS, 106% in the assay with SF-539 CNS, 101% with UACC-257 melanoma and 90% in the assay on M14 melanoma.

In the case of `Cc1ccc2c(C(C[N+](=O)[O-])c3ccccc3F)c(-c3ccccc3)[nH]c2c1` (stereo not given), the growth with DU-145 prostate was 66.2%; with K-562 leukemia, 11.8%; in the assay with MALME-3M melanoma, 46.1%; with MDA-MB-231 breast it was 61.4%; in the assay on RXF 393 renal, 63.6%; with SF-268 CNS, 46.7%. The growth is 17.6% in the assay on SF-295 CNS, 52.3% with SF-539 CNS, 46.9% in the assay on UACC-257 melanoma and 26.2% with M14 melanoma.

As for `O=C(NCCN1CCOCC1)Nc1ccc(-c2cc3c(Nc4ccc(Oc5cccc(C(F)(F)F)c5)c(Cl)c4)ncnc3s2)cc1`, the growth in the assay on DU-145 prostate was 44.7%; in the assay on K-562 leukemia, -29.5% (active); with MALME-3M melanoma it was -57.5% (active); in the assay with MDA-MB-231 breast, 12%; with RXF 393 renal, -19.5% (active); in the assay on SF-268 CNS, 29.3%. Moreover, the growth was -58.5% (active) in the assay on SF-295 CNS, -13.5% (active) in the assay on SF-539 CNS, 26.4% with UACC-257 melanoma and -50.5% (active) in the assay with M14 melanoma.

On to `COc1cc(/C=C/c2cc(O)c3cc(C(C)=O)c(=O)oc3c2)cc2c1O[C@]1(C)CC[C@@H](O)C(C)(C)[C@H]1C2`, for which the growth in the assay with DU-145 prostate was 53.4%; with K-562 leukemia, 17.2%; with MALME-3M melanoma, 25.4%; in the assay with MDA-MB-231 breast it was 64.4%; in the assay with RXF 393 renal it was -58.5% (active); in the assay on SF-268 CNS, 35.8%. The growth in the assay on SF-295 CNS was -63.3% (active); with SF-539 CNS, -33.3% (active); in the assay with UACC-257 melanoma, 36.5%; with M14 melanoma, -49.4% (active).

For `Cc1cc(C)c2nc3nc(C)cc(C)c3c(N)c2c1`, the growth in the assay with DU-145 prostate was 15.5%; in the assay on K-562 leukemia it was 10% (active); in the assay with MALME-3M melanoma, 24%; in the assay on MDA-MB-231 breast it was 30.2%; in the assay on RXF 393 renal it was 42.5%; in the assay on SF-268 CNS, 19.7%. Further, the growth was 29.6% in the assay on SF-295 CNS, 14.1% with SF-539 CNS, 40.2% in the assay on UACC-257 melanoma and 34.1% in the assay on M14 melanoma.

As for `COc1ccc(-c2cc(=O)c3c(OC)c4ccoc4cc3o2)cc1`, the growth with DU-145 prostate was 106%; in the assay on K-562 leukemia, 88.2%; in the assay on MALME-3M melanoma, 113%; in the assay on MDA-MB-231 breast, 91.7%; in the assay with RXF 393 renal, 107%; with SF-268 CNS, 97.9%. In addition, the growth in the assay on SF-295 CNS was 40.7%; in the assay on SF-539 CNS, 105%; in the assay on UACC-257 melanoma it was 107%; with M14 melanoma, 115%.

Turning to `COc1cc(/C=C/c2cc(/C=C/c3ccc(O)c(OC)c3)n(-c3c(Cl)cccc3Cl)c(=O)n2)ccc1O`, the growth was 28.7% in the assay on DU-145 prostate; 9.21% (active) in the assay on K-562 leukemia; 58.8% with MALME-3M melanoma; 29% in the assay with MDA-MB-231 breast; -11.8% (active) with RXF 393 renal; 19.9% in the assay with SF-268 CNS. In addition, the growth was 75.4% in the assay on SF-295 CNS, 3.35% (active) in the assay on SF-539 CNS, 41.1% with UACC-257 melanoma and 7.71% (active) in the assay with M14 melanoma.

`O=S(=O)(Nc1ccc(Br)c(Cl)c1)c1ccc(-c2cnc(C3CC3)o2)cc1`: the growth is 9.63% (active) with DU-145 prostate; 10.2% in the assay with K-562 leukemia; 30.9% in the assay with MALME-3M melanoma; 33.6% with MDA-MB-231 breast; -10.6% (active) in the assay with RXF 393 renal; 50.3% with SF-268 CNS. In addition, the growth is 5.84% (active) with SF-295 CNS, -19.8% (active) with SF-539 CNS, 55.5% with UACC-257 melanoma and 5.11% (active) in the assay on M14 melanoma.

In the case of `Nc1n[nH]c2ccc([C@@H]3Nc4cc5c(cc4[C@H]4C6CCC(C6)[C@@H]34)C(=O)NC5)cc12` (stereo not given in full), the growth is -17.9% (active) with DU-145 prostate; 7.25% (active) in the assay on K-562 leukemia; 49.8% in the assay on MALME-3M melanoma; 37.9% in the assay with MDA-MB-231 breast; 27.1% with RXF 393 renal; 22.8% in the assay with SF-268 CNS. The growth with SF-295 CNS was 10.8%; in the assay on SF-539 CNS it was -24.9% (active); in the assay on UACC-257 melanoma it was 76.7%; in the assay on M14 melanoma, 7.72% (active).

For `Cn1cc(-c2nonc2-c2c[nH]c3ccc(F)cc23)c2cccnc21`, the growth with DU-145 prostate was 96%; in the assay with K-562 leukemia it was 58%; in the assay with MALME-3M melanoma, 93.4%; with MDA-MB-231 breast it was 78.4%; in the assay on RXF 393 renal, 72.8%; in the assay with SF-268 CNS it was 78.3%. Also, the growth is 78.9% in the assay on SF-295 CNS, 88.7% in the assay on SF-539 CNS, 89.9% in the assay on UACC-257 melanoma and 90.3% with M14 melanoma.

For `CSc1nc(-c2cccc(NC(=O)CCl)c2)c(C#N)c(=O)n1C`, the growth is 77.3% in the assay with DU-145 prostate; 11.4% with K-562 leukemia; -72.6% (active) in the assay on MALME-3M melanoma; 65.9% in the assay on MDA-MB-231 breast; 63.9% with RXF 393 renal; 61.5% in the assay on SF-268 CNS. The growth in the assay on SF-295 CNS was 98.7%; with SF-539 CNS it was 38.6%; in the assay with UACC-257 melanoma it was 63.5%; in the assay with M14 melanoma it was 56.8%.

On to `CN(C)S(=O)(=O)c1cccc(-c2nc3sc4c(c3c(=O)[nH]2)CCCC4)c1`, for which the growth was 54.5% in the assay on DU-145 prostate; 37.9% in the assay with K-562 leukemia; 17.2% with MALME-3M melanoma; 34.8% with MDA-MB-231 breast; 10.7% in the assay with RXF 393 renal; 64.9% in the assay on SF-268 CNS. The growth with SF-295 CNS is 24.7%; with SF-539 CNS, 23%; in the assay with UACC-257 melanoma it was 75%; in the assay on M14 melanoma, 48%.
